CCT modulator: High-Throughput Screening for Modulators of Cytosolic Chaperonin Activity; purified chaperonin ATPase assay, HTRF ADP detection, 30 min; activity change, % (test concentration not listed), hits read low; 360,000 compounds, 0.3% hits; AID 651819, 2012; in the data active means activity change below about -30%
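Enzyme 40 or 20 nM (batch-dependent) in Tris pH 7.4/KCl/MgCl2/DTT; cpd 76 uM single point; ATP 10 uM; 30 min 37 °C; Transcreener ADP HTRF detection, 30 min RT; ratio 665/615.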
CtBP-E1A inh: qHTS Assay for Inhibitors of the CtBP/E1A Interaction; CtBP / adenovirus E1A interaction (AlphaScreen); AlphaScreen GST-E1A/His-CtBP binding, 1536-well; hits give low values; activity change, % (no concentration beside the values); 340,000 compounds, 0.49% hits; AID 651724, 2012
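GST-E1A and His-tagged CtBP (125 nM each as 5X stock) were preincubated with pin-transferred compound for 2 h at 37 °C in the dark, then glutathione donor and nickel acceptor beads were added for 1 h before AlphaScreen reading.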
Eya2 inh: qHTS Assay for Inhibitors of the Phosphatase Activity of Eya2. Protein phosphatase EYA2 (Homo sapiens), O00167. recombinant Eya2, OMFP fluorescence dephosphorylation (OMFP is methylfluorescein phosphate). 330,000 compounds, 0.006% hits. Potency, µM (top dose mostly 76.9 µM), for inactives: at the highest dose activity, negative = inhibition, hits mostly inhibitors; active means well fitted inhibition curve with a large enough effect; inconclusive means small, poorly fitted or top-dose-only effect, or effect the other way; further: potency means the concentration at half of the fitted maximal effect
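Eya2 protein (added as 0.2 uM solution) was preincubated with compound for 10 min at ambient temperature in 50 mM HEPES pH 7.5, 50 mM NaCl, 5 uM MgCl2, 0.05% BSA, 1 mM DTT. OMFP (added at 50 uM) then reacted 10 min; fluorescence read at 485/525 nm.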
PI4K2A block: qHTS for small molecular inhibitors of PI4K2A; 420,000 compounds, 0.13% hits; activity change, negative = inhibition, % at 76.9 µM; purified PI4K2A, ADP-Glo luminescence, 1 h; hits give low values; in the data active means activity change below about -50%; inconclusive means mostly about -30% to -49%;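 further: -100% = wells without enzyme as full effect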
Target sequence (Q9BTU6 whole entry, looked up): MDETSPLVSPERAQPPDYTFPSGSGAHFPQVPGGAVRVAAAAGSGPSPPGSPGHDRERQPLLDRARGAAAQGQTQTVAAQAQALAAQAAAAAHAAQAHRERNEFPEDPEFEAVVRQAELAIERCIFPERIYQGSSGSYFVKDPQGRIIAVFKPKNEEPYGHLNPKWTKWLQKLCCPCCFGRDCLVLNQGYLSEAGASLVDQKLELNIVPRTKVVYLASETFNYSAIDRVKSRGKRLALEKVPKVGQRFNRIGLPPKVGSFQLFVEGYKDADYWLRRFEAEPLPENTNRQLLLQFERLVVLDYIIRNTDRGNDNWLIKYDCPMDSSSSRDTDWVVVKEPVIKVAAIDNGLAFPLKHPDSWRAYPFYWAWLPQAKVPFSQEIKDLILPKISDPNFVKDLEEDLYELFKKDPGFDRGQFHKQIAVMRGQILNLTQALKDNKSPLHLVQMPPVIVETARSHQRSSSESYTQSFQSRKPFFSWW
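PI4K2A activity was measured by ADP-Glo luminescence: enzyme (4 ug/mL stock) and phosphatidylinositol (1.2 mM stock) in Tris pH 7.5/MgCl2/EGTA/Triton X-100 buffer were reacted with ATP (300 microM stock) for one hour at ambient temperature.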
Six1-Eya2 blk: qHTS Assay for Inhibitors of the Six1/Eya2 Interaction; AID 651725, 2012; Homeobox protein SIX1 (Homo sapiens) + Protein phosphatase EYA2 (Homo sapiens), …; AlphaScreen GST-Six1/His-Eya2 binding, biochemical; hits give low values; activity change, % (test concentration not listed); 360,000 compounds, 0.56% hits
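GST-Six1 + His-Eya2 (5X stock: 250/500 nM); Tris pH 8.0, 300 mM NaCl, 0.05% BSA, 0.02% Tween 20; GSH donor/Ni acceptor beads; 1 h 37 °C dark; AlphaScreen readout.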
* hit, by the source's call; ? = inconclusive; / = no result given. In the library only some 0.97% were active in any assay of this set; here they are far more common. Unless noted, no stated cut-off is given here; in the data, active means activity change below about -65%; inconclusive means mostly about -30% to -63%; inactive means weaker than that. Unless noted, on the % scale 0 is the no-effect control and ±100 the full control effect.

SMILES	CCT modulator	CtBP-E1A inh	Eya2 inh	PI4K2A block	Six1-Eya2 blk
Cc1nc(-c2ccc(OCC(C)C)c(C#N)c2)sc1C(=O)O	/	/	/	3	/
CC1(C)CCC2=C(O1)c1ccccc1C(=O)C2=O	/	/	-23%	-52*	/
COC(=O)[C@]12C[C@H](CC(=O)NCc3ccc(C)o3)C(=O)N(Cc3ccc(Cl)cc3Cl)C1=C[C@H](COCc1ccccc1)O[C@@H]2C	/	/	/	-3	/
O=C(NN=Cc1ccc(O)cc1)C(=O)NN=Cc1ccc(O)cc1	-4	-4	/	-10	-6
O=C1/C(=C/C=C/c2ccco2)SC(=S)N1c1ccc(O)cc1	-3	?	-18%	-19	?
Cc1cc(=O)[nH]c(=S)n1-c1ccccc1	-34*	9	4%	0	5
CCOC(=O)c1c(C)c(-c2ccccc2)n(CC(=O)NC2CCCCCC2)c1C	/	/	/	0	/
COc1ccc(OCC(O)Cn2c(NCCO)nc3c2c(=O)n(C)c(=O)n3C)cc1 (configuration not stated)	/	/	/	-1	/
CCc1c(-c2ccccc2)nc2ccccc2c1C(=O)NCCc1ccccc1	/	/	/	0	/
COc1cccc(/C=N/NC(=O)c2cc(-c3ccccn3)nc3ccccc23)c1O	-7	-95*	21%	0	-75*
C=C1C(=C/C=C2\CCC[C@]3(C)[C@@H]([C@H](C)/C=C/[C@@H](O)C4CC4)CC[C@@H]23)C[C@@H](O)C[C@@H]1O	/	/	/	-1	/
Nc1ccccc1N=Nc1ccccc1N	-2	-79*	1%	-9	?
CCOC(=O)c1ccc(NC(=O)CSc2nc(N)c(NC(=O)c3ccc(Br)o3)c(=O)[nH]2)cc1	-2	?	-2%	-20	-79*
Nc1c(S(=O)(=O)c2cccs2)c2nc3ccccc3nc2n1CCc1ccccc1	/	/	-27%	/	/
Oc1ccc(Cn2ccnc2)c2cccnc12	1	-95*	18%	3	-83*
Cc1occc1C(=O)N/N=C/c1c(O)ccc2ccccc12	0	-28	-4%	-22	-23
O=c1nc2c(O)cccn2c2c1c(=O)[nH]c1ccccc12	1	4	2%	-4	-83*
CCOc1cc(C(=O)NCC(c2ccc(N(C)C)cc2)N2CCOCC2)cc(OCC)c1OCC (configuration not stated)	/	/	/	0	/
COc1cccc(-n2c(SCC(=O)NCCC3=CCCCC3)nc3n[nH]c(C)c3c2=N)c1	-6	-70*	-18%	-9	-79*
COc1cccc(/C=N/NC(=O)CNC(=O)COc2ccccc2)c1O	-4	?	5%	-7	-83*
CC1CCN(C(=O)COC(=O)CCCN2C(=O)c3cccc4cccc(c34)C2=O)CC1	-94*	-2	-10%	0	-1
COc1ccc(C(=O)Nc2ccc(N3CCOCC3)cc2)cc1S(=O)(=O)N1CCOCC1	2	12	24%	-5	-4
COc1ccc(C)cc1NC(=O)C1CCN(S(=O)(=O)Cc2ccccc2)CC1	/	/	/	0	/
O=S1(=O)CCOCC(CO)N1Cc1cccc(Br)c1 (configuration not stated)	/	/	/	-4	/
Oc1c(CN2CCCCC2)cc(Br)c2cccnc12	-1	-92*	-1%	-20	-91*
SMILES	CCT modulator	CtBP-E1A inh	Eya2 inh	PI4K2A block	Six1-Eya2 blk
O=C(CSc1cccc2cccnc12)Nc1cc(C(=O)O)cc(C(=O)O)c1	-2	-83*	6%	0	?
O=C(C[C@H]1C(=O)N(C2CCCCC2)C[C@@H]1c1ccccc1)Nc1ccc(Br)cc1	-53*	1	/	0	0
O=C(NCCCO)Nc1ccc2nc(-c3ccco3)c(-c3ccco3)nc2c1	/	/	8%	/	/
CCC(=O)NC(c1ccc(C)cc1)c1cc([N+](=O)[O-])c2cccnc2c1O (configuration not stated)	0	-87*	1%	-18	-85*
O=C(NCc1ccccc1)C1CCN(S(=O)(=O)c2ccc3c(c2)CCCN3C(=O)C2CCC2)CC1	/	/	/	2	/
COc1ccccc1N1CC(C(=O)OC(C)C(=O)N2CCCc3ccccc32)CC1=O (configuration not stated)	-60*	3	6%	-2	2
Fc1cccc(CSc2ccc3nnc(-c4cccnc4)n3n2)c1	-30*	?	4%	-4	-67*
O=C1C(=Cc2ccccc2Cl)CCc2ccccc21	-1	-14	/	-78*	-1
CC(C)[C@H](NC(=O)c1ccccc1Cl)C(=O)Nc1nc(-c2ccccn2)cs1	0	-83*	-12%	-2	-80*
CN(C)CCN(Cc1ccsc1)c1ccccn1	/	/	/	0	/
CCOc1ccc(N(CC(=O)Nc2ccc(OC)cc2)S(=O)(=O)c2c(C)[nH]c(=O)[nH]c2=O)cc1	-1	-9	13%	5	-8
NC(=S)N/N=C/c1ccccc1O	1	-68*	2%	6	-87*
O=C(N/N=C/c1cc(Cl)ccc1O)c1ccc(Br)cc1	1	?	-7%	-10	?
CC(C)N(C(=O)Nc1ccc2nsnc2c1)C(C)C	-1	?	-5%	-68*	0
CC(=O)N1c2ccccc2CC1C(=O)N1CCN(c2ccccc2F)CC1 (configuration not stated)	/	/	/	-9	/
Cc1cccc(NC(=O)CCn2nc(-c3ccccc3)c3ccccc3c2=O)c1	/	/	/	-1	/
CCOC(=O)c1ccccc1NC(=O)c1cccnc1	0	5	0%	-4	3
O=C(Nc1ccc2c(c1)OCO2)c1ccccn1	0	-9	-4%	-14	-2
COc1ccc2c(c1)sc1nc(-c3ccccc3)cn12	-2	0	-9%	-60*	39
CC(C)C(C(=O)O)N1C(=O)/C(=C/C=C/c2ccco2)SC1=S (configuration not stated)	1	6	1%	-30	-69*
COc1ccc(CN2CCC(CNC(=O)NC3CCCC3)CC2)cc1	/	/	/	5	/
